Bioassay records as filed in PubChem BioAssay.
FBW7 activator – FBW7 E3 ligase activators, primary screen, biochemical, AlphaScreen, human; AlphaScreen FBW7–phospho-cyclin E peptide binding, activator screen; normalized activity (activation), % at 26.1 µM; actives 0.13% (n = 650,000); in the data active = normalized activity above about 1.9%;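 note: purified mutant Fbw7 with reduced substrate affinity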
MITF primary – MITF inhibitors, primary screen, biochemical, AlphaScreen, human | inhibition, % at 2.6 µM | actives 0.91% (n = 650,000) | AlphaScreen MITF homodimerization, bead proximity signal | Microphthalmia-associated transcription factor (Homo sapiens), O75030; in the data active = inhibition above about 50%
GPR151 activ – activators of human GPR151, primary screen, cell-based, PathHunter beta-arrestin, luminescence | PathHunter beta-arrestin GPR151 cells | G-protein coupled receptor 151 (Homo sapiens), Q8TDV0 | actives 1% (n = 650,000) | activation, % at 11.2 µM; in the data active = activation above about 4.9%
Target sequence (Q8TDV0 whole entry, looked up): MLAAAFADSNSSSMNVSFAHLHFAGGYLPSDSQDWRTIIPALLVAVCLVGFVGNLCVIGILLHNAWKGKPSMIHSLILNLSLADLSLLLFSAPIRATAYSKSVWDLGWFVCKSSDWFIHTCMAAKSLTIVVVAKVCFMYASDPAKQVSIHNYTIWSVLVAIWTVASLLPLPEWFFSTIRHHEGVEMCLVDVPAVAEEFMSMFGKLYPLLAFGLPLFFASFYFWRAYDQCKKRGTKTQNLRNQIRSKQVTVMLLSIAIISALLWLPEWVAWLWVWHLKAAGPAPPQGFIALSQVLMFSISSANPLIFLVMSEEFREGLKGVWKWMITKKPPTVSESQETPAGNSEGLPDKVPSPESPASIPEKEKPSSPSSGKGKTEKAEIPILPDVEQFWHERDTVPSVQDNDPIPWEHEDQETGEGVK
TEAD-YAP block – TEAD-YAP interaction inhibition, primary screen, TEAD-YAP interaction inhibitor project, luminescence, HEK-TIYL cells; TEAD-Gal4/YAP UAS-luciferase luminescence; inhibition, % at 9.12 µM; actives 1.4% (n = 640,000); AID 1259422, 2018; in the data active = inhibition above about 32%
Of the large screens only hits and unclear results are named; the others gave an inactive call. In the library only some 3.5% were active in any assay of this set; here they are far more common.

Clc1ccc(-c2cc3c(nn2)Nc2ccccc2N3)cc1	TEAD-YAP block 86
O=C(O)c1cccc(COc2ccc(CO)cc2Br)c1	TEAD-YAP block 84
CNC(=O)c1ccccc1Nc1cc(NC(=O)Cc2ccc(N)cc2)ncc1C(F)(F)F	TEAD-YAP block 79
COc1cc(C(=O)/C=C/c2ccc(F)cc2)ccc1O	TEAD-YAP block 66
COC(=O)c1ccccc1NC(=O)NNC(=O)c1ccco1	none
CC1CCCC(C)N1C(=O)c1ccccc1C(=O)O (stereo unspecified)	none
Oc1c(Br)cc(Br)c2cccnc12	none
N#CC(C#N)C(C#N)(C#N)C1CCC/C(=C\c2ccco2)C1=O (stereo unspecified)	MITF primary 81
CCOC(=O)CNC(=O)c1ccc(C(C)C)cc1	TEAD-YAP block 48.1
COc1cccc(OC)c1C(=O)Nc1nc(CSCc2ccc(F)cc2)cs1	none
COc1ccc(Cl)cc1NS(=O)(=O)c1cc(Cl)ccc1Cl	none
COC(=O)c1cc(NC(=O)C2CCCN2C(=O)OCc2ccccc2)cc(C(=O)OC)c1 (stereo unspecified)	none
COc1ccc(CC2(CO)CCN(Cc3cccnc3)CC2)cc1	none
C/C(=N\NC(=O)c1nnn(-c2nonc2N)c1-c1ccccc1)c1ccc(O)cc1	none
CCN1\C(=C/C=C(C)/C=C/c2sc3ccccc3[n+]2CC)Sc2ccccc21	FBW7 activator 10.6, TEAD-YAP block 65.9
C=CS(=O)(=O)c1ccc(C(C)(C)C)cc1	TEAD-YAP block 68
Cc1nc2c(c(=O)[nH]1)CN(CC(=O)Nc1ccc(C)c(Cl)c1)CC2	none
CCC(C)N1C(=O)/C(=C/c2c(NCc3ccco3)nc3ccccn3c2=O)SC1=S (stereo unspecified)	TEAD-YAP block 43
Nc1cccc(-c2cnc3c(Nc4ccccc4)nccn23)c1	TEAD-YAP block 88
N#Cc1c2c(c(Cl)n3c1nc1ccccc13)CCC2	FBW7 activator 1.9
O=C(NCCNC(=O)c1ccccc1Br)c1ccccc1Br	none
NC(=O)C1CCN(c2csc3ccccc3c2=O)CC1	none
COc1ccc(C)cc1S(=O)(=O)NC1CCCCC1C (stereo unspecified)	none
COc1ccc(CN2CCN(C(=O)CCC3CCCC3)CC2)c(OC)c1	none
Cc1ccc(NC(=O)c2ccc(NCCCN(C)Cc3ccccc3)c([N+](=O)[O-])c2)cc1F	none
Cc1ccc(C2Nc3ccc(C(=O)c4ccccc4)cc3NC3=C2C(=O)CCC3)cc1 (stereo unspecified)	TEAD-YAP block 41
O=C(C[n+]1ccc2ccccc2c1)c1ccc2c(c1)OCCO2	none
Cc1ccc(NC(=O)c2sc3nc(N)c(C#N)cc3c2N)cc1F	FBW7 activator 22.0
Cc1ccc2nc3ccc(N4CCCC4)nn3c(=O)c2c1	none
CNC(=O)c1ccccc1Nc1cc(Nc2ccc(N3CCC(N(C)C)C3)cc2OC)ncc1C#N (stereo unspecified)	TEAD-YAP block 44
COc1ccccc1-n1c(SCC(=O)Nc2nccs2)nnc1-c1ccncc1	TEAD-YAP block 62.3
C[C@]12C=CC(=O)C=C1CCC1C2[C@@H](O)C[C@@]2(C)C1CC[C@]2(O)C(=O)COC(=O)CCC(=O)O (stereo partly specified)	FBW7 activator 8.0
Cc1ccc(NC(=O)CCC(=O)N/N=C/c2c(O)ccc3ccccc23)cc1	none
Cc1ccc(NC(=O)CN2C(=O)N/C(=C/c3cccn3-c3ccc(C(=O)O)cc3)C2=O)cc1	MITF primary 79
CCSc1nc(-c2ccccc2)c(NC(=O)c2ccco2)s1	FBW7 activator 1.9
CC(C)Oc1nc(-c2ccccc2Cl)nc2ccccc12	none
Cc1ccc(-n2ncc3c(Oc4ccc(F)cc4)ncnc32)cc1	TEAD-YAP block 58
O=C(N1CCCC1)N1c2ccccc2Sc2ccccc21	none
CC(=O)N1CC(C)Sc2cc(S(=O)(=O)N3CCCCC3)ccc21 (stereo unspecified)	none
COc1cccc(C=Nc2ccc3[nH]ncc3c2)c1O	FBW7 activator 6.3
NC(=O)Cc1cn(-c2ccc(N3CCN(Cc4ccc5c(c4)OCO5)CC3)nn2)c2ccccc12	none
CC(=O)CC(=O)NC(C)c1ccccc1 (stereo unspecified)	none
C=CCn1c(C)cc(C(=O)COC(=O)c2cccc(O)c2)c1C	TEAD-YAP block 87.0
O=C(CNC1CCCCCC1)Nc1ccccc1N1CCOCC1	none
